From the supplement of paper PMC11417369
± gives the standard deviation of the averaged measurements. The full ranking holds about 25,000 sequences; the median of “ln(normalized median fluorescence intensity)” is about 8.6, and the highest 2% start at about 10. The full list was thinned out, with the highest values kept by preference.

Test system: PfAP2-EXP AP2 domain (GST-tagged)
Experiment: gcPBM binding intensity (ln(normalized median fluorescence intensity)); higher = stronger DNA binding
Summary of the method: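 Plasmodium falciparum DNA-binding domains carrying a GST tag were expressed in E. coli and applied for 1 h, at about 25 μg on average, to an Agilent 4 × 180k array. The array held primer-extended double-stranded 36-bp intergenic genomic probes together with negative controls, and binding took place in 1× PBS with 1% milk, 0.2 mg/ml BSA, 0.5% salmon testes DNA and 0.03% Triton X-100. An Alexa488 anti-GST antibody detected bound protein, and the array was scanned at 488 nm. Binding intensity is taken as the highest Masliner-normalised natural-log median intensity across replicate spots of either probe orientation.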

Row | Sequence | gcPBM binding intensity (ln)
1 | AAAAAAAAATTAAAAACACACATATATATATATATA [CACACA_site1580] | 10.2 ± 0.39
2 | GTATAATAAATGATAGCACACATATGTACTTATATA [CACACA_site8188] | 8.57 ± 0.25
3 | GGAATATTAAAAAAATGTACAAAAAATAATATCCAT [XGTACX_site2596] | 8.97 ± 0.36
4 | TGAATATTTCTATATACACACATATATATATATATA [CACACA_site3451] | 10.3 ± 0.12
5 | ATATATATAATATATTGTACATATAATATATATATA [XGTACX_site4792] | 9.24 ± 0.042
6 | TTTTTTTTTAGAAAAACATGCATGTCCTAAAAATAA [TGCATGCA_site684] | 8.89 ± 0.27
7 | AAAAAAAAAAAAAACACACACATATAATATATTTAA [CACACA_site1337] | 8.35 ± 0.38
8 | AAAAAAATAAATAAATGTACATATATAAAACATTGT [XGTACX_site2136] | 8.87 ± 0.33
9 | GTTTTTTTTATATATTGTACAAATAATATATTATAT [XGTACX_site29] | 9.02 ± 0.37
10 | ATTTAGAAAAATAAAACACACATATATATGTAAATA [CACACA_site4113] | 8.66 ± 0.48
11 | TGAATAAATCAAAGCACACATACACCCACATATATA [CACACA_site286] | 8.78 ± 0.49
12 | AAAAAAAATATAATATGTACATATCTATATATCAAC [XGTACX_site4881] | 8.55 ± 0.38
13 | ATTGTGGATATTCTTACACACAAATTTATATATAAA [CACACA_site2601] | 8.37 ± 0.49
14 | ATAAAAAAAAATATATGTACATATATAAATTGATAT [XGTACX_site7409] | 8.73 ± 0.42
15 | CGCATAAAGACAAGAACACACATATAGATTGTAGTA [CACACA_site3693] | 8.27 ± 0.49
16 | AAAAAAAACGGACACACACACATAAATATATATAAA [CACACA_site4260] | 9.02 ± 0.4
17 | TATATATATTTATATGCATGTAATATATTTGTATTG [TGCATGCA_site323] | 8.71 ± 0.3
18 | TGTATGAAATATATTACACACATATATAATATATAT [CACACA_site793] | 8.36 ± 0.3
19 | TTTATTAATTAAACCATACACACATAATTTTTTTAT [CACACA_site842] | 8.34 ± 0.47
20 | AGTTTTTATTAAAACAAAATTTAATTATAACGTTGA [XGTACX_negctrl_site298] | 8.08 ± 0.3
21 | TGTAGTCTGGAGAAAAGTACATAGTATCTGGTAACC [XGTACX_site2025] | 8.62 ± 0.38
22 | ATTCTTTATTATTCGCCACACACATATATATATATA [CACACA_site9009] | 10.2 ± 0.28
23 | TATATTTACTTATGAAGTACATATATATATATATAT [XGTACX_site5069] | 10.3 ± 0.21

Row | Sequence | gcPBM binding intensity (ln)
24 | TATTTTTTTTTTATATGTACATAATTTCAAATAAAT [XGTACX_site7747] | 8.62 ± 0.48
25 | TCCTTATAAAAATACACACAAACTTTAATTAAAACA [CACACA_site3730] | 8.45 ± 0.58
26 | AAAATTTATATAAGCACACAAATATATATTTATATC [CACACA_site3291] | 8.55 ± 0.47
27 | CCTTAATATTTTTGAAGTACATATTTATTTTACAAG [XGTACX_site3049] | 8.31 ± 0.33
28 | ATTTTATTTTTTCACACACACATATATATATATATA [CACACA_site3334] | 10.2 ± 0.32
29 | TATATATATATATATACACACACACCCATATATATA [CACACA_site8812] | 10.3 ± 0.3
30 | TTTTTTAATTAATTACCTTTGAATGTGTATTAGGAC [GTGCAC_negctrl_site651] | 8.49 ± 0.26
31 | TTTGCAACATATAAAAGTACAAATAATATATTTATT [XGTACX_site890] | 8.41 ± 0.43
32 | ATTAAATACTTCGATTGTACAATTTTTTTTTTTTTT [XGTACX_site832] | 8.59 ± 0.59
33 | GTGAAATTATATTTTTGTACATATATTATATATTAT [XGTACX_site3387] | 8.52 ± 0.32
34 | AAACATAAGAAACACACACACATATATATATATATA [CACACA_site3642] | 10.1 ± 0.35
35 | GATCACTGAATAAAGGCACACATCTGACTAATTTTT [CACACA_site66] | 8.36 ± 0.39
36 | TAAATAAGTATTACTAGTACACACAAGTTGTTAATC [XGTACX_site7074] | 8.57 ± 0.28
37 | TTAAAACATATTTTGAATTAATATATTTTAATATTA [XGTACX_negctrl_site148] | 7.72 ± 0.39
38 | AAAAAAAAAAAAAAAACACACATGTATACTAGAATA [CACACA_site7108] | 8.67 ± 0.31
39 | ATATATATAAATATATGTACTAATATATACATATAT [XGTACX_site2289] | 8.22 ± 0.092
40 | AAAAAAAAATTATTCACACATATATATATATATATA [CACACA_site5579] | 10.2 ± 0.33
41 | AATACATACATATATACATGCATACATATAAATATA [TGCATGCA_site674] | 8.64 ± 0.35
42 | TCAACAAAATTGAAGGAACACACATACATATATATA [CACACA_site7940] | 8.87 ± 0.23
43 | ATATTTTATATAATAGTGCAAATAATATTAAATAAT | 8.66 ± 0.21
44 | AATACCCAAGGACACACACACACATATATATATATA [CACACA_site8345] | 10.2 ± 0.26
45 | TGTGCTATATTCATATGTACATATAATTATTATATA [XGTACX_site3549] | 8.86 ± 0.028
46 | AATATTTTTTTTTAAACATGCATATTTGCATTACCC [TGCATGCA_site437] | 8.58 ± 0.41

Row | Sequence | gcPBM binding intensity (ln)
47 | ATATATATATATATATGGTAAAGTAAAAGGAAATAC [XGTACX_negctrl_site45] | 10.3 ± 0.3
48 | CCAATACATAGAAACTGTACATTATGCATTATACAC [XGTACX_site3531] | 8.79 ± 0.28
49 | ATATCACATATATATATATATATATATATATATATA [XGTACX_negctrl_site463] | 9.95 ± 0.61
50 | TATGAACACCCAAATACACACACTCAAAAAAAAAAA [CACACA_site5466] | 8.4 ± 0.32
51 | AACATTATAAGACACACACACACATATATAAATATA [CACACA_site6622] | 8.65 ± 0.58
52 | TATATATATATATTATGTACTCATTTATTATCTTTT [XGTACX_site8051] | 9.97 ± 0.13
53 | AAAAATAAAAAAAGCACACACATATAAATAAATATA [CACACA_site6968] | 8.69 ± 0.6
54 | ATATATTTTAATTGTTGTACATATTAAATAAATAGG [XGTACX_site2311] | 8.47 ± 0.49
55 | TATTTAAGAATATGAAGTACATATATTATTTAAAAA [XGTACX_site7897] | 8.15 ± 0.29
56 | GGGGAAAAAAAAAAAGGAAAAAGAAAAAAAAAAAAA [GTGCAC_negctrl_site489] | 8.38 ± 0.39
57 | ATACGATTGAAACATTGTACATGAATATAAAAAAAT [XGTACX_site5704] | 8.88 ± 0.47
58 | TTATGTTCTTTAAAACCACACACCCCCCAACCCCCC [CACACA_site8742] | 10.9 ± 0.29
59 | ATATAGTAAAATTATACACACATGAATTTTCCCATG [CACACA_site1770] | 8.48 ± 0.49
60 | ACATACATACACCCACGTACGTACCGAAACACCACC [XGTACX_site1212] | 9.11 ± 0.35
61 | GAAGATTTATCTTGCACACGCAAAAAAAAAAAAAAA [CACACA_site154] | 8.4 ± 0.27
62 | AATATATAAATATTGTGTACTTATTTTTTTATATGT [XGTACX_site4377] | 8.49 ± 0.18
63 | AAAAAAAAAAAAAAAAATATATTTATGAAATAAAAA [TGCATGCA_negctrl_site262] | 8.405 ± 0.078
64 | CACAAACACCCAAACACACACACACCGACATACATA [CACACA_site4410] | 8.41 ± 0.54
65 | AATGGGTAAACATACACACACACATATATATATATA [CACACA_site1991] | 10.1 ± 0.33
66 | ATTATATATATATATAAACACACATAAATATAAATA [CACACA_site8291] | 8.56 ± 0.38
67 | AAAAAAATTTTAAAATGTACAAATTTTAATATATAT [XGTACX_site7628] | 8.55 ± 0.26
68 | CCAAATTTATAAAGAACACACACATATATATATATA [CACACA_site7900] | 9.99 ± 0.4
69 | TTCTATATATTTGGAAGTACATTATATTTATTTTTT [XGTACX_site3172] | 8.44 ± 0.33

Row | Sequence | gcPBM binding intensity (ln)
70 | CCTTTTTTGTTTTATGCACACCATATAACCAAGGCT [CACACA_site7893] | 8.98 ± 0.18
71 | TACACAAGCAGACACACACACATATATATATATATA [CACACA_site1270] | 10.1 ± 0.53
72 | GAAATTATGTAAAAAAGTACTAACATACATATATAT [XGTACX_site1794] | 8.61 ± 0.32
73 | TTTTATACATAAATGTGTACGTATATATAATGAATT [XGTACX_site2762] | 8.59 ± 0.32
74 | ATATATATATATATATGTACACATATATTTCTTTTC [XGTACX_site3443] | 10 ± 0.47
75 | TTTAATTTTCCCTTCACACATAATATATATCTGTAT [CACACA_site5370] | 8.7 ± 0.43
76 | TATAAATATACACCCACACACATATATATATATATA [CACACA_site3745] | 10.2 ± 0.4
77 | CATAAAATTGTGAAGTGTACATATTTTTAAATATAA [XGTACX_site8986] | 8.63 ± 0.28
78 | ATTTATTGACTATTTACACACATATTTATTATAATA [CACACA_site1624] | 8.9 ± 0.52
79 | AAATAAAATACATATAAACACACATATAAACCAACA [CACACA_site8789] | 8.88 ± 0.61
80 | ATATATATATATAATACACACTAAAGTAACATAATA [CACACA_site5580] | 9.74 ± 0.11
81 | ATAAATATGGAGCACACACACATAAACATACATATA [CACACA_site421] | 8.84 ± 0.67
82 | AAAAAAGATAATTATGCACACACACCCACCCACCCA [CACACA_site8825] | 9.57 ± 0.41
83 | TTTTTCTTAAAAAATTGTACACATATATATATATAT [XGTACX_site542] | 10.3 ± 0.22
84 | TTTTTCAGAAAAGAAACACACATATAAATATTTATA [CACACA_site7170] | 8.47 ± 0.46
85 | ATTTTATTTTCATATGAACACACATATATATATTAT [CACACA_site8741] | 9.15 ± 0.47
86 | TATACACATATATAAACACACAAAAAAAAAAAAAAA [CACACA_site7041] | 8.19 ± 0.63
87 | TCTATTAATGAATATACACACATTATATATATATAT [CACACA_site5410] | 10 ± 0.49
88 | TTATATTTATAAAGGTGTACCTTAAAATGATTTTAC [XGTACX_site3774] | 8.19 ± 0.25
89 | TTTTTATAACATAAAAGTACATATTTTTAATTTAAT [XGTACX_site4394] | 8.05 ± 0.4
90 | TATTTACAAAAAAAATATAAAAAATATAAAATATAT [CACACA_negctrl_site575] | 8.12 ± 0.31
